The values below come from PubChem BioAssay AID1347165 (National Center for Advancing Translational Sciences (NCATS), 2019).

In all, about 220,000 compounds went through this assay and about 5,700 (2.6%) were called active. Entries that show only a call come without a potency. Inconclusive results (about 18%) are left out. Calls come from the whole dose curve; as a rule, active = well fitted inhibition curve with a large enough effect; inconclusive = small, poorly fitted or top-dose-only effect; inactive = no such curve, though single readings can be large or run the other way. Only a selection was taken, and actives are over-represented in it overall.
Potency is the fitted concentration of half-maximal effect.

Sequence of Lysine-specific demethylase 5B (Homo sapiens) (Q9UGL1 whole entry, looked up, the tested form may be a part): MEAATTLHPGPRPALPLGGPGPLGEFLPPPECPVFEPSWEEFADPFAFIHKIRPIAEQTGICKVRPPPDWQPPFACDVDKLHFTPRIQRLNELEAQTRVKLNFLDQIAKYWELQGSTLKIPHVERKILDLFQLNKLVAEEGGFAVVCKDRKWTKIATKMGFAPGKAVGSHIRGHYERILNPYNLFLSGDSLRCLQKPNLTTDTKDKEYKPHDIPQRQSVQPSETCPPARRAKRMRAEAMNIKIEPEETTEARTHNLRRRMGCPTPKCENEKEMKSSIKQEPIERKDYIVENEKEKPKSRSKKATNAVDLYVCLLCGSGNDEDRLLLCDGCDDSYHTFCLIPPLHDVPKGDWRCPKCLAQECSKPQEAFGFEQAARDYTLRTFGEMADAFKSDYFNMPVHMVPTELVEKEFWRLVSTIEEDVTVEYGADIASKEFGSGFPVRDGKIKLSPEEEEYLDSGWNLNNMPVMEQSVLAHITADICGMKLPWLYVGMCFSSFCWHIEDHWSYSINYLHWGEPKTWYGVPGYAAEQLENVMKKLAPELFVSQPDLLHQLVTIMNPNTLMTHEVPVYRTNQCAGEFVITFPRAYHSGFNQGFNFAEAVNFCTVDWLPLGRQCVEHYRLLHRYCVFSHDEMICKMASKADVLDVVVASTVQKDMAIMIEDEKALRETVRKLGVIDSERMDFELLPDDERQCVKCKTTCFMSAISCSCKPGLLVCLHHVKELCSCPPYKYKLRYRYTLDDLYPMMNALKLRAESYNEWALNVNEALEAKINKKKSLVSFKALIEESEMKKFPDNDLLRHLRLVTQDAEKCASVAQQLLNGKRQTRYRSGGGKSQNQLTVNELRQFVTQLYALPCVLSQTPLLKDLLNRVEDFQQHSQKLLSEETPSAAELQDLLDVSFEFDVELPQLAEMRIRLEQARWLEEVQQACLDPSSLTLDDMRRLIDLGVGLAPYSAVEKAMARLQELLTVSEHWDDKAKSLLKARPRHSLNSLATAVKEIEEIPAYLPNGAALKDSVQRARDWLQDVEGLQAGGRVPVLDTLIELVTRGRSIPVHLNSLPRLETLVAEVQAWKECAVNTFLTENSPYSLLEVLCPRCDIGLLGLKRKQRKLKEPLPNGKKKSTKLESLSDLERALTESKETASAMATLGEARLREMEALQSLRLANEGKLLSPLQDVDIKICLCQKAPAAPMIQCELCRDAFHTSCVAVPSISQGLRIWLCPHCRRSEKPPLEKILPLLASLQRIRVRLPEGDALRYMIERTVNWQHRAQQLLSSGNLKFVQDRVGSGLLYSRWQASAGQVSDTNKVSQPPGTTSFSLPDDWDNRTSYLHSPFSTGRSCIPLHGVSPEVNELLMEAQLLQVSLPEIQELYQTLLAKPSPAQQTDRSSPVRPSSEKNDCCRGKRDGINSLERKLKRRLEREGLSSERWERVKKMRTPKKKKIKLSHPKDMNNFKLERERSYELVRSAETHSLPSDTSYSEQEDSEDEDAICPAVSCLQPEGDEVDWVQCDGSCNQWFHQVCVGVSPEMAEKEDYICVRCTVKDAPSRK

The assay concerns the target Lysine-specific demethylase 5B (Homo sapiens) (UniProt Q9UGL1). Kind of assay: Primary screen for KDM5B Histone Demethylases FDH-coupled qHTS. Note: nearly all actives have a fitted effect of over 70% in size. Particulars: FDH-coupled NADH fluorescence (FDH is formaldehyde dehydrogenase); series mostly up to 57.7 µM. In a few lines: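 Inhibition is measured as reduced NADH fluorescence generation from FDH coupling to formaldehyde release. Truncated KDM5BΔAP at 200 nM final acts on H3K4me3 peptide (12.5 µM in substrate mix) in pH 7.5 HEPES buffer with Tween-20, 30 min, room temperature.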
Background: qHTS replaces the single test concentration by a dilution series.
`O=C(CC(NC(=O)c1ccccc1)c1ccccc1)NCc1cccs1` (stereo unspecified): the Potency entry was “inactive”.
As to `O=C(NC1CCCCC1)c1ccc2c(c1)N(Cc1ccc(Cl)cc1)C(=O)c1ccccc1S2=O` (stereo unspecified), the Potency entry was “inactive”.
Regarding `O=C(NCc1nnc2cc(-c3nc(C4CC4)no3)ccn12)c1ccc(F)cc1Cl`, the Potency was 28.2 µM (active).
As for `NC(=O)c1cccc(-c2ncc3c(n2)OCCN(CC2CC2)C3=O)c1`, the Potency result is “inactive”.
Regarding `Cc1nn2c(c1-c1ccccc1Oc1ccccc1)N(C(=O)C(C)C)CCC2`, the Potency result was “inactive”.
As for `O=C(Nc1c(F)cccc1F)c1cc(-c2ccccn2)nc2ccccc12`, the Potency entry is “inactive”.
On to `CCOC(=O)C1=C(N)Oc2c(oc(CO)cc2=O)C1c1ccccc1C(F)(F)F` (stereo unspecified), for which the Potency result is “inactive”.
In the case of `Cc1ccc(C2(O)CCN(C(=O)c3ccccc3-c3nn[nH]n3)CC2)nc1`, the Potency entry was “inactive”.
For the compound `Cc1ccc(Cc2nn3c(SCC(=O)Nc4ccccc4C(F)(F)F)nnc3[nH]c2=O)cc1`, the Potency result was “inactive”.
With `CC(C)CCN(CC(=O)NC(N)=O)C1CC1` the entry was “inactive”; with `C=CCN(C)C(=O)[C@@H](C)C1CC[C@@]2(C)Cc3sc(Nc4c(Cl)cccc4Cl)nc3[C@@H](C)[C@@H]2[C@H]1O` (stereo partly specified), “inactive”; with `COc1ccc(OCC2(C)COc3ccc(C(=O)Nc4cccnc4)cc3N2)cc1` (stereo unspecified), 31.6 µM (active).
`CC1CCN(c2nc3ccccc3nc2C(C#N)S(=O)(=O)c2cccc(Cl)c2)CC1` (stereo unspecified): the Potency entry was “inactive”.
Under `Cc1ccccc1CNC(=O)CN1C(=O)C2(CCNCC2)Nc2ccccc21` stands 14.1 µM (active).
Under `CC(C)CNC(=O)NCC1Cn2cccc2C(=O)N1Cc1ccccc1` (stereo unspecified) stands “inactive”.
As to `CNC(=O)c1sc(NCc2ccccc2OC)nc1C`, the Potency entry was “inactive”.
On to `O=C1CCC/C(=N/NC(=O)c2cc(-c3ccncc3)nc3ccccc23)C1`, for which the Potency result is “inactive”.
On to `Cc1cccc(C(=O)N2CCN(S(=O)(=O)N3CCCCC3)CC2)c1`, for which the Potency result is “inactive”.
Turning to `O=C(Nc1ccccc1C(F)(F)F)N1CCC(N2CCN(Cc3ccccn3)C(=O)C2=O)CC1`, the Potency entry was “inactive”.
With `COCCNC(=O)Cc1c[nH]c2ncc(-c3cccnc3OC)cc12`, the Potency is 31.6 µM (active).
Take `Cc1ccc2nc(C3CCCN(Cc4ccc(C#N)cc4)C3)[nH]c(=O)c2c1` (stereo unspecified): the Potency result is “inactive”.
With `CC(=O)Nc1scc(-c2cc(C)ccc2C)c1C#N` the entry was “inactive”; with `NC(=O)c1ccc(OC2CCN(C(=O)c3ccc(F)cc3)CC2)nc1`, “inactive”.
As for `COc1cccc(NC(=O)Cn2c(=O)cc(C)c3c(C)nn(-c4cccc(F)c4)c32)c1`, the Potency entry is “inactive”.
For `CONC(=O)Cc1ccc(OC)cc1`, the Potency result was “inactive”.
With `Cc1oc(-c2cccs2)nc1CC(=O)N1CCC2(CC1)NC(=O)NC2=O` the entry was “inactive”; with `COc1ccc2[nH]c3c(c2c1)CCNC31CCN(C(=O)c2ccccc2)CC1`, “inactive”; with `O=C(NC1CCCN(c2cc(-c3ccc(Cl)cc3)[nH]n2)C1)c1ccccc1F` (stereo unspecified), “inactive”.
Under `COc1cccc(CC(=O)NC2CCN(c3cc(-c4ccc(F)cc4)[nH]n3)C2)c1` (stereo unspecified) stands 7.94 µM (active); under `Cc1ccc(C(=O)N2CCC3(CC2)CC(=O)c2ccccc2O3)cc1`, 25.1 µM (active); under `COc1ccc(-c2ncc3c(n2)OCCN(Cc2ccccc2)C3=O)cn1`, 28.2 µM (active).
On to `CCN1CCC(N(Cc2cccs2)C(=O)Nc2cc(Cl)ccc2C(=O)OC)CC1`, for which the Potency entry is “inactive”.
Under `O=[N+]([O-])c1cccc2nc(/C=C/c3ccc(C(F)(F)F)cc3)ccc12` stands “inactive”.
For `Cc1cc(Cl)cc(SCC(=O)O)c1Cl`, the Potency entry is “inactive”.
As to `O=C(NNC(=O)C1CCC1)c1ccccc1`, the Potency result is “inactive”.
On to `Cc1ccc(C(=O)C(C)OC(=O)Cc2n[nH]c(=O)c3ccccc23)cc1C` (stereo unspecified), for which the Potency entry is “inactive”.
Under `c1cc(-c2ccsc2)n2nc(C3CCCO3)nc2n1` (stereo unspecified) stands 25.1 µM (active); under `N#C/C(=C\c1ccc(-c2cc(Cl)ccc2Cl)o1)c1nc2ccccc2[nH]1`, “inactive”; under `Cc1ccc2c(C)cc(SCC(=O)NC3CC3)nc2c1`, “inactive”.
For `C=CCCC(CN1CCCC1)Oc1cncc(C(=O)N2CCCC2)n1` (stereo unspecified), the Potency is 8.91 µM (active).
`CCc1noc(-c2cccn3c(CNC(=O)c4ccncc4)nnc23)n1`: the Potency is 28.2 µM (active).
In the case of `CC(C)n1nc(C(=O)Nc2ccc(Nc3ccccc3)cc2)c2ccccc2c1=O`, the Potency result was “inactive”.
In the case of `CCOc1ccc(-c2cc3c(=O)n(CCNC(=O)c4ccc(OC)cc4C)ccn3n2)cc1`, the Potency is 28.2 µM (active).
Under `CCN(c1ccc(NC(=O)c2nccnc2N)cc1)C(C)C` stands “inactive”; under `CCCNc1c(NC(=O)Nc2ccccc2)c(=O)oc2ccccc12`, “inactive”.
Regarding `CCOC(=O)c1ccc(NC(=O)Cn2c(=O)cc(C)c3c(C)nn(-c4cccc(F)c4)c32)cc1`, the Potency entry was “inactive”.
Under `O=c1oc2ccccc2c2nc(-c3ccccc3)c(-c3ccccc3)nc12` stands “inactive”; under `CNCCCNC(=O)C(=O)Nc1cccc2[nH]ccc12`, “inactive”; under `O=C1CC(c2nc(-c3ccc(Oc4ccccc4)cc3)no2)CN1c1ccccc1` (stereo unspecified), “inactive”.
In the case of `O=C(NCC1Cn2cccc2C(=O)N1Cc1ccccc1)c1ccc(F)cc1` (stereo unspecified), the Potency result was “inactive”.
With `COc1ccc(-c2[nH]nc3ncc(-c4cn[nH]c4)nc23)cc1F`, the Potency entry was “inactive”.
On to `CC1CCCCN1CCNC(=O)c1cc2c(s1)-c1ccccc1OC2` (stereo unspecified), for which the Potency entry was “inactive”.
For `CC(C)c1nc2nccc(-c3ccc4c(c3)OCCCO4)n2n1`, the Potency was 22.4 µM (active).
In the case of `O=C(NC1CCCN(c2cc(-c3ccc(Cl)cc3)[nH]n2)C1)c1ccncc1` (stereo unspecified), the Potency result is “inactive”.
As for `Cc1ccc(C(=O)NCc2nc(C)cs2)cn1`, the Potency result was “inactive”.
Regarding `CN1CCC2(C1)CN(CC1CCOCC1)c1ccc(C(=O)NCCCn3ccnc3)cc12` (stereo unspecified), the Potency is 39.8 µM (active).
For `COc1ccc(C(=O)C(C)OC(=O)c2nn(C)c(=O)c3ccccc23)cc1` (stereo unspecified), the Potency entry is “inactive”.
Under `Cn1c(=O)[nH]c(=O)c2c1nc(N1CCN(Cc3ccccc3Cl)CC1)n2Cc1ccc(F)cc1` stands “inactive”.
With `COc1ccccc1C(=O)N1CCC2(CCC(=O)N(Cc3ccccc3)CC2)CC1` the entry was “inactive”.
Turning to `CCOC(=O)C1CCN(C(=O)c2ccc(-c3ccc(N4CCCCCC4)nc3)cc2)CC1`, the Potency was 15.8 µM (active).
With `CCN(CC)c1nc2ccccc2nc1C(=O)Nc1ccccc1C` the entry was “inactive”; with `CN(C)C[C@@H]1CN(c2ccncn2)C[C@H]1NC(=O)c1cc(C2CC2)[nH]n1`, “inactive”; with `O=C(CSc1nc(-c2ccc(F)cc2)cc(C(F)(F)F)n1)NC1CCCC1`, “inactive”.
Take `CC1CCCC(NC(=O)c2ccccc2)C1C` (stereo unspecified): the Potency entry was “inactive”.
`C=CCNC(=O)Nc1cc(NC(=O)Nc2ccccc2)ccc1C`: the Potency entry is “inactive”.
With `Cc1cccc(C(=O)N2CCC(OC3CCN(Cc4ccccc4)CC3)CC2)c1`, the Potency result is “inactive”.
